Data on 17 molecules can be found in PubChem BioAssay.

Calls of active or inactive are those of the source. Unless noted, the rule behind the calls is not given here.

The subject of test [1] is XIP peptide (Xip251-270) binding. Description: XIP fragment 251-270 binding compounds – biochemical, small-molecule microarray, fluorescence 635/667 nm, 0.1 µg/mL protein, primary screen (AID 1182). Conditions: fluorescent protein binding, 635 nm, higher = more signal, called active from +8 up or from −8 down.
Test [2] deals with XIP peptide (Xip251-270). Nature of the test: compounds binding XIP fragment 251-270 – biochemical, small-molecule microarray, fluorescence 635/667 nm, 0.5 µg/mL protein, primary screen (AID 1183). Conditions: fluorescence 635 nm, higher = more signal.
Test [3] can be described thus: blood-stage malaria parasite viability loss – strain 3D7, DAPI fluorescence, 100 nL, primary screen (AID 1184).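 Note: parasites grown inside human red blood cells in medium with human serum.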 Conditions: P. falciparum 3D7 growth, 3 d, higher = more signal.
Test [4] deals with Homeobox protein Hox-A13 (Mus musculus) (UniProt Q62424). Nature of the test: disruptors of Hoxa13 oligonucleotide interaction – biochemical, fluorescence polarization, labeled oligonucleotide, primary screen (AID 1185). Conditions: Hoxa13:DNA binding, 15 min, higher = more signal, called active from +8 up or from −8 down.
Chain of Homeobox protein Hox-A13 (Mus musculus) (Q62424 whole entry, looked up): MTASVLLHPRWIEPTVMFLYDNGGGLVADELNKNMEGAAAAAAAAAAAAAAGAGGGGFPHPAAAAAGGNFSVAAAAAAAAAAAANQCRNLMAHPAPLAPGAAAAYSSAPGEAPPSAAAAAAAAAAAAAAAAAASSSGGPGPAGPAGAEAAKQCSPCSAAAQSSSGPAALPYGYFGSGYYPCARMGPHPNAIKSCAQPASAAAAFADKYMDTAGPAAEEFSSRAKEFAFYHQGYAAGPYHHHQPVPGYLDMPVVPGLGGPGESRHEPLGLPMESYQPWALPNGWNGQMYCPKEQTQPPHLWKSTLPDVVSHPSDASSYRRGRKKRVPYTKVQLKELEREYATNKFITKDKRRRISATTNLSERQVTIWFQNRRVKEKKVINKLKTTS
Test [5] can be described thus: blockers of DNA damage checkpoint Chk1 activation – imaging, HeLa, hydroxyurea, phospho-Chk1 antibody, percent positive cells, primary screen (AID 1186). The following applies: hydroxyurea-induced phospho-Chk1 immunofluorescence imaging, higher = more signal.
A short description of test [6]: blockers of DNA damage checkpoint Chk1 activation – imaging, HeLa, hydroxyurea, phospho-Chk1 nuclear intensity, primary screen (AID 1187). The following applies: hydroxyurea-induced phospho-Chk1 immunofluorescence imaging, higher = more signal.

On to `CCCCC(=C=CC[C@H](O)c1ccccc1OCCO)CCO`, for which the results for the composite z-score in test [1] and in test [2] were 1.47 (inactive) and -0.0255, respectively. Moreover, the z-score in test [3] is -0.315; in test [4], -3.54 (inactive); in test [5] it was 0.324 (inactive); in test [6] it was 0.181 (inactive).
On to `C[C@]1(C(=O)NC2CC2)c2ccccc2C(=O)N(Cc2cc(F)cc(C(F)(F)F)c2)[C@H]1c1ccc(CO)cc1`, for which the composite z-score is 0.431 (inactive) in test [1] and 0.883 in test [2]. Further, the z-score was 0.0713 in test [3], -3.51 (inactive) in test [4], 0.361 (inactive) in test [5] and 0.529 (inactive) in test [6].
In the case of `CN1C(=O)C2C=CC(C(O)c3ccc([N+](=O)[O-])cc3)N(Nc3ccccc3)C2C1=O` (configuration not stated), the figures for the composite z-score in test [1] and in test [2] were 0.924 (inactive) and 0.818, respectively. Moreover, the z-score was -0.219 in test [3], -4.24 (inactive) in test [4], 0.533 (inactive) in test [5] and 0.397 (inactive) in test [6].
On to `CC(C)N1CC=CC23O[C@@H]4/C=C\CCCOC(=O)C4[C@H]2C(=O)N(C(C)CO)[C@@H]3C1=O` (some centres not stated), for which the values for the composite z-score in test [1] and in test [2] were -0.0835 (inactive) and 0.0575, respectively. For the same molecule, the z-score was 0.261 in test [3], -4.1 (inactive) in test [4], -1.36 (inactive) in test [5] and -0.988 (inactive) in test [6].
On to `CCc1cccc(NC(=O)O[C@H]2[C@H](OC(=O)Nc3ccccc3-c3ccccc3)[C@H](OC(=O)Nc3ccccc3-c3ccccc3)[C@@H](OC)O[C@@H]2CO)c1`, for which the composite z-score is 0.187 (inactive) in test [1] and 0.591 in test [2]. Also, the z-score in test [3] was -2.53; in test [4], -1.39 (inactive); in test [5], -0.36 (inactive); in test [6] it was 0.0172 (inactive).
As for `CCOC(=O)C1=CCC(c2cccn2C(=O)OC(C)(C)C)N(S(=O)(=O)c2ccc(C)cc2)C1` (configuration not stated), the composite z-score is 0.153 (inactive) in test [1] and 0.732 in test [2]. In addition, the z-score in test [3] was -1.62; in test [4], 0.323 (inactive); in test [5], -1.06 (inactive); in test [6], -1.18 (inactive).
With `COc1ccc(CCNC(=O)[C@@H]2c3ccccc3C(=O)N(Cc3cc(F)cc(C(F)(F)F)c3)[C@H]2c2ccc(CO)cc2)cc1`, the composite z-score was 0.614 (inactive) in test [1] and 0.906 in test [2]. Also, the z-score in test [3] is -1.42; in test [4] it was -3.95 (inactive); in test [5], -0.0525 (inactive); in test [6] it was 0.275 (inactive).
Regarding `COC(=O)[C@@]1(Cc2ccccc2)[C@H]2c3cc(C(=O)N(C)C)n(Cc4nc5ccccc5[nH]4)c3C[C@H]2CN1C(=O)c1ccccc1`, the composite z-score in test [1] was 0.857 (inactive); in test [2] it was 0.784. Besides, the z-score in test [3] was -0.542; in test [4] it was -1.6 (inactive); in test [5], -0.283 (inactive); in test [6], 0.0294 (inactive).
Turning to `COCCOC(=O)N1C(=O)[C@@]2(c3cc(C#CCNC(N)=O)ccc31)[C@H](c1ccc(O)cc1)N1[C@H](c3ccccc3)[C@H](c3ccccc3)OC(=O)[C@H]1[C@@H]2C(=O)N1CCc2cc(OC)c(OC)cc2C1`, the composite z-score in test [1] was -0.0561 (inactive); in test [2] it was 0.329. The z-score in test [3] was -0.0011; in test [4] it was -1.73 (inactive); in test [5] it was 0.0017 (inactive); in test [6], -0.0878 (inactive).
Turning to `COC(=O)[C@@]1(Cc2ccc(OC)cc2)[C@@H]2[C@@H](CC(=O)[C@H]2CC(=O)C(=O)N(C)C)CN1C(=O)c1ccccc1`, the composite z-score was 0.206 (inactive) in test [1] and 0.516 in test [2]. In addition, the z-score in test [3] was -1.56; in test [4], -2.61 (inactive); in test [5] it was 0.0341 (inactive); in test [6] it was -1.04 (inactive).
For the molecule `CC1CC/C=C\[C@H]2OC34C=CCN(CCN5CCOCC5)C(=O)[C@H]3N(C(CO)C(C)C)C(=O)[C@@H]4C2C(=O)O1` (some centres not stated), the composite z-score is 0.287 (inactive) in test [1] and 0.054 in test [2]. Further, the z-score in test [3] was -0.0648; in test [4], -7 (inactive); in test [5], 0.607 (inactive); in test [6] it was 0.284 (inactive).
Regarding `[N-]=[N+]=NCc1ccccc1C[C@@]1(C(N)=O)N=C(c2ccc(OCCCO)cc2)O[C@@H]1c1ccccc1N=[N+]=[N-]`, the composite z-score in test [1] was 0.497 (inactive); in test [2], 0.63. In addition, the z-score in test [3] is -2.41; in test [4] it was -4.99 (inactive); in test [5] it was 0.627 (inactive); in test [6] it was 1.02 (inactive).
With `O=C1OCC=C[C@H]2OC34C=CCN(Cn5nnc6ccccc65)C(=O)[C@H]3N(CCO)C(=O)[C@@H]4[C@@H]12` (some centres not stated), the composite z-score in test [1] is -0.149 (inactive); in test [2], -0.884. Moreover, the z-score in test [3] is 1.12; in test [4], -4.12 (inactive); in test [5], -0.743 (inactive); in test [6], -0.287 (inactive).
`C=C(COC)/C(=C/C[C@@H](OC(=O)c1ccncc1)c1ccccc1OCCO)c1cnc2ccccc2c1`: the values for the composite z-score in test [1] and in test [2] were 0.882 (inactive) and 0.745, respectively. Moreover, the z-score in test [3] is -3.1; in test [4] it was -4.25 (inactive); in test [5], 0.112 (inactive); in test [6], -0.291 (inactive).
In the case of `O=C1O[C@H](c2ccccc2)[C@H](c2ccccc2)N2[C@H]1[C@@H](C(=O)N1CCCCCCC1)[C@]1(C(=O)Nc3ccc(C#CCCO)cc31)[C@H]2c1ccc(O)cc1`, the composite z-score was 4.41 (inactive) in test [1] and 0.976 in test [2]. The z-score was -0.189 in test [3], 1.85 (inactive) in test [4], -0.323 (inactive) in test [5] and -0.279 (inactive) in test [6].
On to `COc1ccc([Si](C)(C)[C@H]2[C@H](CC(=O)N(CCO)Cc3ccccc3)O[C@@]3(C(=O)N(c4ccccc4)c4ccccc43)[C@@H]2C)cc1`, for which the composite z-score is -0.372 (inactive) in test [1] and 0.342 in test [2]. Besides, the z-score was -2.62 in test [3], -5.46 (inactive) in test [4], -0.807 (inactive) in test [5] and -0.763 (inactive) in test [6].
In the case of `COC(=O)[C@H]1N=C(c2ccc(OCCCO)cc2)O[C@H]1c1ccccc1N=[N+]=[N-]`, the composite z-score in test [1] is 0.363 (inactive); in test [2], 0.75. The z-score in test [3] was -2.1; in test [4], -4.13 (inactive); in test [5], -0.0771 (inactive); in test [6], 0.193 (inactive).
